{
  "source": "PubChem BioAssay AID485367",
  "about": "(National Center for Advancing Translational Sciences (NCATS), 2010)",
  "note": "Out of some 330,000 compounds screened, about 560 (0.17%) were called active. About 1% were inconclusive and are not listed. Calls come from the whole dose curve; as a rule, active = well fitted inhibition curve with a large enough effect; inconclusive = small, poorly fitted or top-dose-only effect, or effect the other way; inactive = flat fitted curve, though single readings scatter. This excerpt belongs to a sample that is enriched for actives. Potency is the fitted concentration of half-maximal effect.",
  "data": [
    {"biological_target": "ATP-dependent 6-phosphofructokinase (Trypanosoma brucei brucei) (UniProt O15648)", "sequence (O15648 whole entry, looked up)": "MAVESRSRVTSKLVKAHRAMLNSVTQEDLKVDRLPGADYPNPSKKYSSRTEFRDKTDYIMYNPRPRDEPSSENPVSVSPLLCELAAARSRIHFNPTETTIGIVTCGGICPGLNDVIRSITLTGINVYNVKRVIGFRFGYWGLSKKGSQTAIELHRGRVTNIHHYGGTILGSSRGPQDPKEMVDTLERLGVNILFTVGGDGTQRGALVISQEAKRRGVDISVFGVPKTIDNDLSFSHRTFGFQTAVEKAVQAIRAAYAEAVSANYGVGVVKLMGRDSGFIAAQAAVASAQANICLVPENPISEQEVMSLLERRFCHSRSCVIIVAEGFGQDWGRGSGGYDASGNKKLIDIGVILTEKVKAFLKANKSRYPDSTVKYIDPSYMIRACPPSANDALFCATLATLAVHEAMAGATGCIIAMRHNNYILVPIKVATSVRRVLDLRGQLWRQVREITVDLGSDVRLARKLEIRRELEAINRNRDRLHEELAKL", "experiment": "qHTS Assay to Find Inhibitors of T. brucei phosphofructokinase; note: nearly all actives have a fitted effect of over 60% in size", "settings": "T. brucei PFK, ADP-Glo luminescence; series mostly up to 57.5 µM; activity, negative = inhibition: at the top concentration", "source_text": "NIH Molecular Libraries Probe Production Network [MLPCN] NIH Chemical Genomics Center [NCGC] Grant: 1 R03 MH092153-01 PI Name: Malcolm Walkinshaw, University of Edinburgh NCGC Assay Overview: Various species of the protozoan family Trypanosomatidae are responsible for a range of serious human diseases in tropical and subtropical areas of the world. […] Many of the disorders caused by trypanosomatids are fatal if left untreated, but most currently used drugs are inefficient and toxic. […] Oxidative metabolism involving the mitochondrial tricarboxylic acid cycle and oxidative phosphorylation are repressed in these parasites, and recent RNA interference (RNAi) experiments have shown that even partial depletion of certain individual glycolytic enzymes can lead to the death of cultured parasites. One such glycolytic enzyme, phosphofructokinase (PFK), catalyzes the formation of fructose-1,6-bisphosphate (F1,6BP) and ADP from fructose-6-phosphate (F6P) and ATP, and in many metabolic circumstances makes an important contribution to the control of flux through the glycolytic pathway. As a specific glycolytic target, PFK is particularly attractive as it catalyzes the first irreversible step in glycolysis, and structural and kinetic studies have shown very substantial and essential differences from corresponding host enzymes, allowing for the discovery of parasite-selective inhibitors. The goal of this screen is to find small-molecule inhibitors of T. brucei PFK using a biochemical assay that measures PFK activity as a function of ADP production. A luminescence-based assay for T. brucei PFK activity has been developed which uses luciferase to detect production of ADP. Traditional luciferase-based nucleotide detection reagents rely on ATP production as a direct substrate for the luciferase reaction; however, PFK catalyzes the transfer of a phosphate from ATP to F6P, resulting in the net depletion of ATP. To directly measure the ADP product of the PFK reaction, we used the ADP-Glo detection kit (Promega), which utilizes two separate reactions to 1) deplete all remaining uncatalyzed ATP and 2) convert all remaining ADP to ATP, which is then detected through a traditional luciferase-coupled reaction. Compounds were screened as a concentration-titration series that ranged from 57 uM to 0.7 nM.\nNCGC Assay Protocol Summary: NCGC Assay Protocol Summary: Substrate buffer was dispensed into white, solid 1536-well plates at 3uL/well in 0.1M triethanolamine (TEA) buffer, pH 8.0, containing final concentrations of 5 mM MgCl2, 0.01% Tween20, 0.5 mM fructose-6-phosphate (F6P) and 0.1mM ATP. Then, 23 nL of compounds or DMSO were delivered to each well using a pin tool. One uL T. brucei PFK (0.1M TEA, 0.01% Tween20, 0.1% bovine serum albumin (BSA) and 1.25nM PFK, final concentrations) was then dispensed, and plates were incubated at room temperature for 45 min. The luminescent detection reagent, ADP-Glo (Promega), was then added in two steps: the first reagent, ADP-Glo (which converts remaining uncatalyzed ATP), was added at 2.5uL/well and incubated for ten minutes at room temperature, and the second component, Kinase Detection reagent (which converts ADP to ATP as a substrate for luciferase-based luminescence), was added immediately after at 5uL/well, followed by one final ten minute room temperature incubation. The plates were measured on a ViewLux plate reader for luminescent signal using a clear filter with a one second exposure. The %Activity was determined from the corrected luminescence values. As no specific T. brucei PFK inhibitors have been identified in the literature, 1x (1.25nM) and 0x PFK enzyme controls (untreated) were included to normalize %Activity of identified inhibitors; 0x enzyme values corresponded to 100%Activity (full inhibition), while 1x PFK enzyme values were used to normalize 0%Activity (no inhibition). Concentration-response curves were fitted to the signals arising from the resulting luminescence. […]", "values": [
      {"smiles": "O=C(Cc1ccc([N+](=O)[O-])cc1)N/N=C/c1ccco1", "Potency": "19 µM (active)"},
      {"smiles": "OC(Cn1c2ccccc2c2ccccc21)C[n+]1ccccc1", "note": "(stereo not given)", "activity, negative = inhibition": "-2.56% (inactive)"},
      {"smiles": "Cn1nnnc1NCc1ccc(Cl)c(Cl)c1", "Potency": "10.7 µM (active)"},
      {"smiles": "CCOC(=O)C1SC2(C(F)(F)C(F)F)CC1(O)c1c(c(OC)c3occc3c1OC)O2", "note": "(stereo not given)", "activity, negative = inhibition": "0.275% (inactive)"},
      {"smiles": "CC(Cc1cccs1)NCc1ccc(Cl)cc1", "note": "(stereo not given)", "activity, negative = inhibition": "-2.43% (inactive)"},
      {"smiles": "Cc1ccc(-n2c(-c3ccc([N+](=O)[O-])cc3)nc3ccccc3c2=O)cc1", "activity, negative = inhibition": "6.06% (inactive)"},
      {"smiles": "CCOP(=S)(OCC)C(O)CCCCCn1c(=O)c(F)cn(C2CCCO2)c1=O", "note": "(stereo not given)", "activity, negative = inhibition": "-1.99% (inactive)"},
      {"smiles": "CCCCCCN=C(CC)c1c(O)n(CCCC)c(=O)[nH]c1=O", "activity, negative = inhibition": "-1.16% (inactive)"},
      {"smiles": "COc1ccc(CCn2c(O)c(C=NCCCn3ccnc3)c(=O)[nH]c2=O)cc1OC", "activity, negative = inhibition": "7.53% (inactive)"},
      {"smiles": "O=C1/C(=C\\c2ccc3c(c2)OCO3)N2CCC1CC2", "activity, negative = inhibition": "-7.68% (inactive)"}
    ]}
  ]
}
